Out of some 94,000 compounds screened, about 6,200 (6.6%) were called active. Where a call stands in place of a potency, no number is given. About 31% were inconclusive and are not listed. Calls come from the whole dose curve; as a rule, active = well fitted inhibition curve with a large enough effect; inconclusive = small, poorly fitted or top-dose-only effect; inactive = flat fitted curve, though single readings scatter. The sample as a whole holds a higher share of actives than the screen did.
Potency is the fitted concentration of half-maximal effect.

The nature of the assay: Cytotoxic Profiling in HEK 293 Cell Line of Diverse Libraries Using Quantitative High-Throughput Screening. Note: nearly all actives have a fitted effect of over 60% in size. The following applies: HEK 293 viability, ATP luminescence (CellTiter-Glo), 48-72 h; series mostly up to 115 µM. In a few lines:
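Cytotoxicity was scored by loss of ATP-coupled luminescence (CellTiter-Glo) in HEK 293 cells. Compound treatment ran 48 or 72 hr at 37 degree Celsius, 5% CO2, 95% humidity.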
A general note: ATP-based viability assays read luminescence as a measure of living cells.
For the compound `COc1ccccc1C(=O)N1CCC2(C1)C(=NC1CCCC1)NC(=O)N2c1cccnc1` (stereo not drawn), the Potency entry was “inactive”. The same measure for `COC(=O)c1n[nH]c2c1CN(C(=O)[C@H]1CCC[C@@H](O)C1)CC2`: “inactive”; for `CC(=O)N1CC(CO)C2(CCN(C(=O)c3ccccc3Cl)CC2)C1` (stereo not drawn): “inactive”. The same measure for `CC1=C[C@@H](CNC(C)C)[C@H](C(C)C)C[C@H]1Cc1nnc(-c2ccc(C)cc2)o1`: 70.8 µM (active). The same measure for `COc1cccc(CN2CCN(c3ncccc3Cl)CC2CCO)c1` (stereo not drawn): “inactive”. For the compound `COc1ccc2[nH]c3c(c2c1)CCNC31CCN(C(=O)Cn2ccnc2)CC1`, the Potency result is “inactive”. Turning to `COCC(=O)Nc1ccc2c(c1)CN(Cc1ccccc1F)C(=O)C(C)O2` (stereo not drawn), the Potency entry was “inactive”. Take `CC1=C[C@@H](CN(C)CCc2ccccn2)[C@H](C(C)C)C[C@H]1Cc1nnc(-c2ccccc2F)o1`: the Potency is 44.7 µM (active). The same measure for `CN1c2cc(C(=O)N3CCC(C(N)=O)CC3)ccc2C(=O)N2CCCCC21` (stereo not drawn): “inactive”.

For `O=C(NC1CCCN(c2cc(-c3ccc(F)cc3)[nH]n2)C1)c1ccc(Br)cc1` (stereo not drawn), the Potency was 39.8 µM (active). Consider `COCCOCC(=O)N1CCC2(CC1)NCCc1c2[nH]c2ccccc12`, for which the Potency entry is “inactive”. Consider `CCC(C)NC(=O)C1COC2(CCN(C(=O)CC(C)(C)C)CC2)N1C(=O)c1cccc(OC)c1` (stereo not drawn), for which the Potency result is “inactive”. The same measure for `CC(=O)NC1CN(c2ccnc3ccnn23)C1`: “inactive”; for `O=C(Cc1ccc(F)cc1)NC1CCN(c2cc(-c3ccc(Cl)cc3)[nH]n2)CC1`: “inactive”. With `O=C(c1ccc2nccn2c1)N1CCOCC1`, the Potency result was “inactive”. The same measure for `Cc1ccc(CNC(=O)N2CCC3(CC2)CC(N(C2CC2)S(C)(=O)=O)CCO3)cc1` (stereo not drawn): “inactive”.

For the compound `O=C(NC[C@H]1O[C@@H](CO)[C@@H](O)[C@H]1N1CCOCC1)c1ccco1`, the Potency result was “inactive”. `Cc1ccc(CNC(=O)c2ccc3c(c2)N(C)C2CCCCN2C3=O)cc1C` (stereo not drawn): the Potency entry was “inactive”. The same measure for `CNC(=O)c1cc(C)nc2onc(C3CCCN(C(=O)c4ccccn4)C3)c12` (stereo not drawn): “inactive”; for `CCCNC(=O)NC1CCN(C(=O)N2CC3CC(C2)[C@H]2CCCC(=O)N2C3)CC1` (stereo partly drawn): “inactive”. For the compound `O=C(c1ccccc1)N1CCOc2ccc(CN3CCc4ccccc4C3)cc2C1`, the Potency is 44.7 µM (active). Regarding `COc1ccccc1Nc1ccnc(N2CCC(C(=O)NCc3ccc(C(F)(F)F)cc3)CC2)n1`, the Potency is 31.6 µM (active). The same measure for `COc1ccc(CNC(=O)[C@@H]2CCC[C@@H](NCc3nccs3)CN(C)C(=O)C2)cc1`: “inactive”; for `COc1ccc(OC)c(CNC(=O)CC2C(=O)NCCN2CC=C(C)C)c1` (stereo not drawn): “inactive”. `O=C(c1cccc(Br)c1)N1CCN(C2CCN(Cc3ccccn3)C2=O)CC1` (stereo not drawn): the Potency result is “inactive”. As for `O=C(c1ccc2nnc(C3CC3)n2c1)N1CCOCC1`, the Potency result was “inactive”. The same measure for `Cc1ccc(-c2cccc(CN3CCCC(NC(=O)c4ccc(C(F)(F)F)cc4)C3)c2)cc1Cl` (stereo not drawn): “inactive”; for `Cc1ccncc1C(=O)N1[C@@H]2CC[C@H]1CC(NC(=O)c1ccc(F)cc1)C2` (stereo partly drawn): “inactive”.

Turning to `Cc1nn(-c2ccccc2)c2c1C(C(C)C)N(C1CCN(C(=O)c3ccc(Cl)nc3)CC1)C2=O` (stereo not drawn), the Potency entry is “inactive”. As for `Cc1nn(-c2ccccc2)c2c1C(C)N(C1CCCN(C(=O)c3ccccn3)C1)C2=O` (stereo not drawn), the Potency entry was “inactive”. Consider `COc1ccccc1C(=O)N1CCCN(c2nnc3ccccn23)CC1`, for which the Potency entry was “inactive”. The same measure for `COC(=O)c1nc(NC(=O)Cn2nc3c(cc2=O)CCCCC3)sc1C`: “inactive”. The same measure for `COc1ccc(-n2nc(-c3ccccc3)n(CC(=O)N(C)CC(C)C)c2=O)cc1`: “inactive”; for `O=C(C[C@@H]1CCNC[C@@H]1Cc1cc(CSc2ccccc2)on1)NCc1ccc2c(c1)OCO2`: 35.5 µM (active). The same measure for `CC(=O)N1CCCN(C(=O)c2cnc3c(c2)N(C(=O)Cc2ccc(C(C)C)cc2)CCC3)CC1`: “inactive”; for `CCC(CC)C(=O)N[C@H]1C[C@@H](Cc2cc(COc3ccccc3)on2)C1(C)C`: 31.6 µM (active). Take `CC(C)(C)C(=O)Nc1cc(C2CC2)nn1-c1ccccc1`: the Potency entry was “inactive”. As for `COCC(=O)NC1CCC12CCN(C(=O)CCCc1ccccc1)CC2` (stereo not drawn), the Potency entry is “inactive”. The same measure for `O=C(NCc1nnc2ccccn12)C1NCCc2[nH]cnc21` (stereo not drawn): “inactive”; for `COc1ccc(C(=O)N2CCC(n3cc(-c4nc(C(C)C)no4)nn3)CC2)cc1F`: “inactive”; for `Cn1c(=O)[nH]cc(CC(=O)N2CCn3nc(Cc4ccccc4)cc3C2)c1=O`: “inactive”. The same measure for `O=C(Cc1cccc(F)c1)Nc1cnc(-c2cccnc2)nc1`: “inactive”; for `O=C(c1cc(F)ccc1F)N1CCCC2(C1)NC(=O)N(Cc1ccccc1)C2=O` (stereo not drawn): “inactive”. The same measure for `O=C(c1cccs1)C1CCCN(C(=O)COc2ccc(F)cc2F)C1` (stereo not drawn): “inactive”; for `CN1CCN(C(=O)c2ccc3c(c2)OCCO3)CC1=O`: “inactive”. Turning to `CC(C)S(=O)(=O)N1CCC(N2CC(OCC3CC3)C23CCCCC3)CC1` (stereo not drawn), the Potency entry was “inactive”. On to `O=C1CCN(Cc2ccncc2)CCCC(C(=O)Nc2cccc(F)c2)CCN1` (stereo not drawn), for which the Potency result was “inactive”.

`O=C(C1CCN([S+](=O)([O-])c2cccs2)CC1)N1CCC(c2nc3ncccc3[nH]2)CC1`: the Potency result was “inactive”. The same measure for `Cn1cnc(S(=O)(=O)N2CCC(c3noc(-c4ccccc4)n3)C2)c1` (stereo not drawn): “inactive”. The same measure for `CN(C)C[C@H]1O[C@@H]2C[C@@H](CC(=O)N3CCC(F)(F)C3)O[C@@H]2[C@@H]1O`: “inactive”; for `Cc1nn2c(c1-c1ccccc1C(C)C)N(C(=O)c1cnccn1)CCC2`: “inactive”; for `COc1ccc(NC(=O)N2CCC(CC(=O)NCc3ccccc3)C2)cc1OC` (stereo not drawn): “inactive”. The same measure for `CC(C)c1noc(-c2cn(C3CCN(C(=O)c4ccc(N(C)C)cc4)C3)nn2)n1` (stereo not drawn): 31.6 µM (active); for `O=C(N1CCCC(Cc2nc(C3CCOCC3)no2)C1)C1(c2ccccc2)CC1` (stereo not drawn): “inactive”; for `CCNC(=O)N1CCC(n2c(C)cnc2C2CC2)CC1`: “inactive”. On to `O=C(CCC1CCN(S(=O)(=O)c2ccccc2)CC1)NCc1ccccn1`, for which the Potency result is “inactive”. The same measure for `CCOC(=O)C1=C(C)NC(=O)NC1c1ccccc1` (stereo not drawn): “inactive”. As for `COc1ccc(-c2[nH]ncc2CN2CCCC(C(=O)NCc3ccccc3)CCNC(=O)CC2)cc1` (stereo not drawn), the Potency entry was “inactive”. Regarding `COc1ccc(-c2noc(-c3cccn3CC(=O)Nc3ccccc3)n2)cc1F`, the Potency result was “inactive”.

As to `O=C(c1ccc2c(c1)OCO2)N1CCC2(C1)C(=O)Nc1ccccc12` (stereo not drawn), the Potency result was “inactive”. For the compound `CN1CCN(C(=O)c2nc3sccn3c2-c2ccc(F)cc2)CC1`, the Potency result is “inactive”. Regarding `Cc1nc(-c2cn(C3CCCN(C(=O)c4cc(F)ccc4F)C3)nn2)no1` (stereo not drawn), the Potency entry was “inactive”. `Cc1ccc(CS(=O)(=O)N2CCC(C3CCNC3)CC2)cc1C` (stereo not drawn): the Potency was 89.1 µM (active). As for `COc1ccc(Cl)cc1S(=O)(=O)N1CCCC(CNC(=O)c2ccco2)C1` (stereo not drawn), the Potency result is “inactive”.

As to `Cc1nsc(NC(=O)N2CCC(CO)CC2)n1`, the Potency entry is “inactive”.

For `O=c1c2nc(OCc3ccc(-n4cccn4)cc3)ccc2ncn1Cc1ccccc1`, the Potency is 28.2 µM (active). The same measure for `O=C1CC(c2ccccc2)N(C(=O)CNC(=O)c2cnccn2)CCCCCCN1` (stereo not drawn): “inactive”; for `COc1ccc(-c2cc(N3CCN(C(=O)c4ccncc4)CC3)n[nH]2)cc1`: “inactive”; for `CN1CCN(C(=O)CC2=C3CCCCC3NC2=O)CC1` (stereo not drawn): “inactive”. In the case of `Cc1nn2c(c1-c1ccnn1C(C)C)N(CC1CCOCC1)CCC2`, the Potency was 44.7 µM (active). The same measure for `O=C1c2c(nc(COc3ccccc3)n2Cc2ccccc2)NCCN1Cc1cccc(Cl)c1`: 31.6 µM (active); for `COc1ccccc1-c1onc(C)c1C(=O)NCCC(c1ccccc1)c1ccccc1`: 25.1 µM (active).

Consider `CC1=Nc2cc(C(=O)NCc3ccc(C)cc3)ccc2Sc2ccc(Cl)cc21`, for which the Potency is 31.6 µM (active).

Regarding `CCOc1ccccc1CN1CCC2(CCN(Cc3cncs3)CC2)Oc2ccccc21`, the Potency was 44.7 µM (active). The same measure for `CSc1cccc(NC(=O)N[C@H]2C[C@@H](C(=O)N[C@@H](CCCNC(=O)CC(C)(C)C)C(N)=O)N(C(=O)CC(C)(C)C)C2)c1`: “inactive”; for `CC(=O)N1CCC(N[C@H]2C[C@@H](Cc3cc(CN(C)c4ccccc4)on3)C2(C)C)CC1`: 70.8 µM (active). The same measure for `Cc1ccccc1C(=O)N1CCN(C(=O)c2nc3cccnc3n(C3CC3)c2=O)CC1`: “inactive”. The same measure for `O=C(c1cccc(O)c1)N1CCNc2cnc(Nc3cccc(F)c3)nc2C1`: 100 µM (active).

With `CCC(C)N1CCN(C(=O)CCc2ccc3c(c2)CN(C(=O)NC(C)C)CCO3)CC1` (stereo not drawn), the Potency entry is “inactive”. The same measure for `CCOC(=O)C1(Cc2ccccc2F)CCCN(C(=O)CN2CCOC2=O)C1` (stereo not drawn): “inactive”; for `COc1ccc(-c2[nH]nc3ncc(-c4cn[nH]c4)nc23)cc1F`: “inactive”; for `COc1cccc(-c2cccc(C(=O)N3CCCC3C(=O)NCC3CC3)c2)c1` (stereo not drawn): “inactive”. The same measure for `Cn1ccnc1CN1CCCC(CCC(=O)Nc2ccccc2F)C1` (stereo not drawn): “inactive”; for `O=C(c1cccc(F)c1)N1CCCC(c2nccn2Cc2cscn2)C1` (stereo not drawn): “inactive”; for `CC(=O)N1CCc2[nH]cnc2C12CCN(C(=O)c1ccc(=O)[nH]c1)CC2`: “inactive”. The same measure for `CC(=O)N1CCN(c2cc(-c3noc([C@@H]4CCCN4Cc4ccccc4)n3)ccn2)CC1`: 70.8 µM (active); for `COc1ccc(-c2ccccc2C(=O)N2CCC(NC(=O)Cc3ccc(F)cc3)CC2)nn1`: “inactive”; for `O=C1NCc2ccccc2CC12CCN(Cc1ccc(O)cc1)CC2`: “inactive”. With `CCN1CCC(N2CC[C@H](CO)[C@H](N(C)C)C2)CC1`, the Potency result is “inactive”. Turning to `COc1ccc(CN2CCC3(CC2)Cc2ccccc2CNC3=O)cn1`, the Potency result was “inactive”. Regarding `O=C(CCc1cc(Cl)no1)NCCc1noc(C2CC2)n1`, the Potency entry was “inactive”. `O=C1NC2(Cc3ccccc31)CN([S+](=O)([O-])c1cccc(C(F)(F)F)c1)C2`: the Potency entry is “inactive”.

Regarding `COc1ccc(Nc2ccnc(N3CCC(C(=O)N4CCN(C(C)=O)CC4)CC3)n2)cc1`, the Potency entry was “inactive”. The same measure for `CCCNC(=O)CCC1CCN(C(=O)c2ccc(C)cc2)CC1`: “inactive”; for `Cc1ccccc1CN1CCCn2nc(C)c(-c3cccnc3N3CCOCC3)c21`: 70.8 µM (active). For `Cc1cccc(-c2noc([C@@H]3Cc4nc[nH]c4CN3C(=O)Nc3ccccc3)n2)c1`, the Potency result is “inactive”. The same measure for `COc1ccc(-c2nc(C3CC3)nc3c2CCN([S+](=O)([O-])c2ccccc2)CC3)cc1`: “inactive”; for `COc1ccc(-c2nc3ccncc3[nH]2)cc1`: 20 µM (active); for `CN1Cc2ccc(CN(C)C(=O)C3CCN(Cc4ccco4)CC3)cc2C1`: “inactive”. The same measure for `O=C(NCc1ccncc1)C1CCN(C(=O)N2CC3CC(C2)[C@H]2CCCC(=O)N2C3)CC1` (stereo partly drawn): “inactive”; for `CCOc1ccc(CC(=O)N2C[C@@H](N)C[C@H]2C(=O)NC(C)C)cc1`: “inactive”. `COc1ccc(OC)c(S(=O)(=O)N2CCC(CC(=O)NCc3ccccc3)C2)c1` (stereo not drawn): the Potency result was “inactive”. The same measure for `O=C(Nc1ccccc1)N1CCN2C(=O)N(Cc3ccc(F)cc3)C[C@H]2C1`: “inactive”.

Values taken from PubChem BioAssay AID1345083 (National Center for Advancing Translational Sciences (NCATS), 2018).
